# Assay outcomes deposited in PubChem by National Center for Advancing Translational Sciences (NCATS).
# Lassa entry inh: blocks Lassa virus binding to or entry into cells; Lassa virus pseudotype entry inhibition, cell reporter; hit rate 1.2% among 300,000; Potency, µM (highest dose often 37.9 µM), inactives show top-dose activity change, negative = inhibition, most hits filed as inhibitors; AID 540256; calls by dose curve; tested in HEK293 cells; note: potency is the fitted concentration of half-maximal effect; % is set by controls: 0 for no effect and ±100 for the full control effect; nearly all actives have a fitted effect of over 50% in size
# HCV inh: inhibitors of hepatitis C virus infection | AID 651820 | Potency, µM (top dose mostly 41.8 µM), inactives show top-dose activity change, negative = inhibition, hits mostly inhibitors | Huh7.5.1 HCVcc-Cre infection, luciferase reporter, 44 h | hit rate 3.4% among 340,000; active = well fitted inhibition curve with a large enough effect; inconclusive = small, poorly fitted or top-dose-only effect, or another doubt; inactive = no such curve, though single readings can be large or run the other way; note: potency is the fitted concentration of half-maximal effect; % is set by controls: 0 for no effect and ±100 for the full control effect
#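 Cells (1,000/well) were plated 4 h before compound, then infected with HCVcc-Cre virus (~0.5 moi). After 44 h further culture, infection was read as luciferase luminescence following a 15 min substrate incubation at room temperature.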
# Marburg entry inh: inhibitors of Marburg virus binding or cell entry; Marburg virus pseudotyped entry inhibition, cell reporter; Potency, µM (titrated, usually from 37.8 µM), without a hit: at the highest dose activity change, negative = inhibition, hits mostly inhibitors; hit rate 1.8% among 300,000; AID 540276; calls by dose curve; tested in HEK293 cells; note: potency is the fitted concentration of half-maximal effect; % is set by controls: 0 for no effect and ±100 for the full control effect
# SARS PLP yeast: inhibitors of SARS-CoV papain-like protease in yeast; Potency, µM (top dose mostly 32.9 µM), for inactives: at the top dose activity, positive = growth rescue, most hits filed as activators; hit rate 0.19% among 330,000; S. cerevisiae expressing SARS-CoV PLpro, growth rescue; calls by dose curve; note: potency is the fitted concentration of half-maximal effect; 0% is about no effect; nearly all actives have a fitted effect of over 55% in size
# HCMV inh: inhibitors of human cytomegalovirus; HFF cells, HCMV-luciferase reporter, 72 h; hits give low values; hit rate 4.5% among 410,000; activity change, negative = inhibition, % at 57.5 µM; in the data active = activity change below about -60%; inconclusive = no clear call, values can overlap the other calls; inactive = above about -39%; note: % is set by controls: 0 for no effect and ±100 for the full control effect
#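 After 16 h attachment at 37C, HFF cells received test compound and HCMV-luciferase (1 PFU/cell); reporter luminescence read 72 h later, data normalized against buffer-only and known inhibitor Salinomycin.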
# FMDV antiviral: blocks foot and mouth disease virus | Potency, µM (highest dose often 57.9 µM), for inactives: at the top dose activity change, negative = inhibition, actives largely listed as inhibitors | FMDV antiviral cell-based qHTS | hit rate 1.2% among 410,000 | AID 1159524; calls by dose curve; tested in HEK293T cells; note: read-out not given here; potency is the fitted concentration of half-maximal effect; % is set by controls: 0 for no effect and ±100 for the full control effect; nearly all actives have a fitted effect of over 45% in size
# Starred values were filed as active, the others as inactive; u = inconclusive; x = not tested or not shown; [ ] = dose if it differs, or a comment. An excerpt weighted towards active compounds, which were near 8% of everything screened.
SMILES,Lassa entry inh,HCV inh,Marburg entry inh,SARS PLP yeast,HCMV inh,FMDV antiviral
Cn1c2ccccc2c(=O)c2cc(C#CC3(O)CCCCC3)ccc21,x,13.6%,x,3.6%,-1.7,25.1µM*
CN(Cc1nccs1)C(=O)c1cc(COc2cccc3cnccc23)on1,x,6.31µM*,x,-4.8%,-75.3*,u
O=C(c1ccc2c(c1)OCO2)N(Cc1cc2ccc(F)cc2nc1N1CCC(O)CC1)CC1CCCO1 (stereo not drawn),x,x,x,x,x,-6.9%
Cc1ccc(C(=O)O)cc1Nc1nc2ccccc2n2nnnc12,5.2%[46.1 µM],x,4.1%[46.1 µM],x,101.5,50.9%
O=C(O)c1[nH]c2ccc([N+](=O)[O-])cc2c1-c1ccccc1,x,21.2%,x,0.2%,60.9,-17.3%
COc1cc(/C=N/Nc2nc3ccccc3o2)cc(OC)c1O,13.2%,u,-0.8%,-34.3%,-21.7,30.4%
CCC(C(=O)Nc1ccccc1OC)n1nc(C)c2sc3ccccc3c2c1=O (stereo not drawn),4.2%[46.1 µM],x,19.4%[46.1 µM],x,3.4,-20.2%
CC(C)(C)C(=O)/C(=C/c1ccncc1)n1cncn1,10.3µM*,2.24µM*,4.11µM*,5.1%,-99.8*,11.2µM*
Clc1ccc(Cn2cnc3ccccc32)cc1,-24.9%[46.1 µM],u,u,-10.4%,-70.3*,u
CCN(CC)c1ccc(NC2=C(Cl)C(=O)c3ccccc3C2=O)cc1,5.62µM*,u,3.98µM*,-69.4%,x,u
CC(=O)Nc1sc2c(c1C(c1ccccc1)N1CCOCC1)CCCC2 (stereo not drawn),19.6%,35.8%,7.2%,-0.8%,-28.3,u
Cc1ccc(S(=O)(=O)C(CNS(=O)(=O)c2ccc(F)c(C(F)(F)F)c2)c2ccco2)cc1 (stereo not drawn),-14.8%[46.1 µM],x,x,x,-22.0,58.7%
N=c1n(Cc2ccccc2)c2ccccc2n1CC(O)COc1ccccc1 (stereo not drawn),u,14.1µM*,3.66µM*,22.4µM*,u,u
O=C(c1cnn2c(C(F)(F)F)cc(-c3cccs3)nc12)N1CCN(C(c2ccccc2)c2ccccc2)CC1,u,u,12.6µM*,1.9%,-23.0,-6.5%
CC(C)(Oc1ccc(Cl)cc1)C(=O)Nc1ccc2oc(=O)ccc2c1,-2.2%,x,-9.7%,-7.2%,-65.7*,-22.1%
Cc1cc(N2CCN(c3nc(-c4ccc([N+](=O)[O-])cc4)cs3)CC2)c2ccccc2n1,u,6.31µM*,11.2µM*,-0.5%,-23.2,u
CCN(CC)c1ccc(/C=N/NC(=S)NCc2ccccc2)c(O)c1,u,-28.4%,u,10µM*,-63.0*,-34.4%
CCN1CCN(c2cc(C)c3cc(NC(=O)c4cccc(C(F)(F)F)c4)ccc3n2)CC1,0.5%[46.1 µM],x,u,x,-29.6,-18.7%
COc1cccc(/C=C2\SC(=S)N(CCCC(=O)N(CCO)c3ccccc3)C2=O)c1,x,u,x,8.5%,-96.7*,0.0%
COc1ccc(/C=C/c2nc(C)c(-c3ccccc3)c(=O)[nH]2)cc1OC,x,-0.3%,x,6.3%,-65.1*,-25.5%
O=C1NC(c2ccccc2)Nc2c1sc(=S)n2-c1ccccc1 (stereo not drawn),-6.7%,0.5%,21.2%[46.1 µM],-2.0%,-103.7*,u
CCOC(=O)c1c(C)[nH]c(C(=O)OCC(=O)N2CCN(S(=O)(=O)c3ccc(C)cc3C)CC2)c1C,x,14.1µM*,x,10.2%[6.58 µM],-29.0,u
CCN(CC)S(=O)(=O)c1ccc(C(=O)/C=C/c2ccc(-c3ccc([N+](=O)[O-])cc3)o2)cc1,x,-14.2%,x,-1.3%,5.7,-10.8%
COc1ccc(S[C@]2(C(=O)N3CCCC3)CC(=O)N(c3ccccc3)[C@@H]2c2ccc(OC)cc2)cc1,x,x,x,x,-24.5,x
C#CCCCO/N=C1\C[C@@H](O)[C@@H](O)[C@@H]2[C@@H]3C(=O)N(c4ccc(F)cc4F)C(=O)[C@@H]3CC[C@@H]12,x,x,-8.0%[14.2 µM],x,x,x
SMILES,Lassa entry inh,HCV inh,Marburg entry inh,SARS PLP yeast,HCMV inh,FMDV antiviral
Brc1ccc(/C=N/Nc2nc3ccccc3o2)cc1,x,-15.4%,x,-4.7%,-9.3,54.0%
COc1ccc(CC(=O)Nc2nc(-c3ccc(OC)c(OC)c3)cs2)cc1OC,u,5.62µM*,u,-2.9%,-34.3,u
Cc1cccc(N2CCN(C(=O)CS(=O)(=O)Cc3nc(-c4ccccc4F)oc3C)CC2C)c1 (stereo not drawn),x,12.6µM*,-9.8%,-3.1%,-31.0,35.5µM*
Cc1c(C(=O)Nc2ccc(C(=O)O)cc2)nnn1-c1ccccc1,u,x,x,x,-74.4*,10µM*
CC1CCCC(NC(=S)Nc2ccc(SC(F)F)cc2)C1C (stereo not drawn),u,31.6µM*,u,-30.8%,u,-27.0%
COC(=O)N1CCN(C(=O)Cc2ccc(Cl)c(Cl)c2)C(CN2CCCC2)C1 (stereo not drawn),u,x,11.2µM*,-0.7%,x,6.0%
Fc1ccccc1-c1nc(NCc2ccco2)c2ccccc2n1,-19.5%,-25.1%,-24.9%[46.1 µM],-4.5%,-80.5*,-29.1%
Cc1ccccc1Cc1nc2cccnc2n1C1CCN(C(=O)CC2NC(=O)c3ccccc32)CC1 (stereo not drawn),x,x,x,x,x,-24.4%
CCN1CCN(c2cc(C)c3cc(NC(=O)/C=C/c4ccc(OCCC(C)C)cc4)ccc3n2)CC1,25.7%[46.1 µM],x,0.2%[46.1 µM],x,-78.6*,u
Cc1ccc(/C=N/Nc2ccnc3cc(Cl)ccc23)c(C)c1,u,10µM*,u,-56.9%,-76.0*,39.8µM*
Cc1ccc(/C=C/C(=O)NC(C)c2ccccc2)cc1 (stereo not drawn),11.2µM*,1.4%,9.3%,-13.6%,-25.1,9.8%
c1ccc(-c2cn(-c3ccccc3)c3[n+]2CCCS3)cc1,4.3%,-19.4%,u,-0.5%,-33.3,u
COc1ccccc1CC(=O)Nc1ccc2nc(N3CCC(C)CC3)cc(C)c2c1,u,x,-26.1%[46.1 µM],x,-6.7,0.0%
CC(CCN1CCCCc2nc(C)c(C)cc21)=NO[C@@H](C)c1cn([C@H](CO)Cc2ccccc2)nn1,x,x,-12.4%[14.2 µM],x,x,x
Cc1cccc(N/N=C/c2ccc(O)c(O)c2O)c1,x,14.3%,x,-0.9%,u,10.3%
COc1cc(OC)c(N(C)S(=O)(=O)c2cccc(C(=O)OCC(=O)N(C)Cc3ccccc3)c2)cc1Cl,x,11.2µM*,x,x,-63.2*,-3.4%
CCC(C)NC(=O)Nc1ccc(F)c(Cl)c1 (stereo not drawn),-3.2%,-23.0%,10.7%[46.1 µM],0.3%,-61.8*,44.2%
CCOC(=O)c1sc(-c2ccccc2)cc1NC(=O)Nc1ccccc1,3.5%,10µM*,u,-44.0%,-36.3,-29.1%
CC(O)(COc1ccccc1)c1ccc2c(c1)CN(Cc1cccn1-c1ccccn1)CCO2 (stereo not drawn),x,x,x,x,x,-12.8%
